Screening data deposited in PubChem BioAssay by Center for Chemical Genomics, University of Michigan.
Rows were chosen to be rich in hits. Some 0.9% of all compounds tested hit in one or more screens of this group.
TAR Tat displ: HIV-1 TAR-Tat binding disruption; z-score (concentration not given with the values); HIV-1 TAR RNA, Tat peptide displacement FRET; stronger effect = higher value; AID 1259389; 100,000 tested, 0.6% active; active means z-score of 3 or more in at least 2 runs
CDC25B CDK2 inh: human CDC25B-CDK2/CyclinA binding inhibition | AID 1259370 | 94,000 tested, 0.72% active | HTRF CDC25B-CDK2/CyclinA binding, anti-His/anti-Flag; stronger effect = higher value | z-score (concentration not given with the values); in the data active means z-score above about 3.2
A number is an active result; . = inactive; / = no result shown.

SMILES	TAR Tat displ	CDC25B CDK2 inh
COc1ccc2c(c1)nc(CN1CCCCC1)n2C	.	.
Oc1ccc([C@H]2Oc3cc(O)cc(O)c3C[C@H]2O)cc1	.	/
O=C(NCc1cccnc1)C1CCCN1S(=O)(=O)c1ccc(-c2ccc(=O)[nH]n2)s1 (stereo not given)	.	/
FC(F)(F)c1ccc(Cl)c(NC(=S)N2CCOCC2)c1	/	.
Cc1nc2nc(Cc3cccc(F)c3)nn2c(Nc2ccc3c(c2)OCCO3)c1C	.	/
Cc1cccc(-c2c3c(=O)n(C)c(=O)n(C)c3cn2-c2ccccn2)c1	.	.
O=C(CSc1ncnc2c1sc1cccc(F)c12)NCCc1ccco1	12	/
COc1cc2ncc(S(=O)(=O)c3ccccc3)c(N3CCC(C)CC3)c2cc1OC	.	.
O=C(c1cccs1)C(O)c1cccs1 (stereo not given)	.	13
O=C(CN1C(=O)CSc2ccc(S(=O)(=O)N3CCCC3)cc21)N1CCCc2ccccc21	.	/
COc1ccc(C2CC(=O)N3CN(Cc4ccccc4)CSC3=C2C#N)c(OC)c1 (stereo not given)	.	4.5
